Test results published in PubChem BioAssay (NCATS).
Several values for one entry are separate records, joined by “and”; a condition that tells them apart may be missing. Identical values can stand only once. Inconclusive results are not listed. Activity calls are given as the source filed them. Unless noted, the call rests on the fitted dose curve; in most records, active means well fitted curve in the direction sought with a large enough effect; inconclusive means small, poorly fitted or top-dose-only effect, or another doubt; inactive means no such curve, though single readings can be large; an effect the other way counts as inactive or inconclusive.

Assays:
[1] = Nrf2 qHTS screen for inhibitors: Validation (AID 493153; active means well fitted inhibition curve with a large enough effect in the main read-out, with a control signal flat, not every such curve was filed as active); conditions: Potency: luciferase luminescence; viability change: measured here: cytotoxicity max response
In short: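 Luminescence from an ARE-firefly luciferase reporter in A549 cells gives Nrf2 inhibition; an earlier CellTiter-Fluor fluorescent read flags cytotoxicity. Cells in 5% FBS OPTI-MEM received compound dilution series for 18-24 h at 37°C.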

[2] = qHTS for Inhibitors of Cell Surface uPA Generation: Validation Assay (AID 493164); further: 0% is about no effect
In short: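 RAW 264.7 cells (4000/well) were plated overnight, then exposed for 18 h at 37 C, 5% CO2 to compounds in a 7-point 1:5 titration (2.45 nM–38.3 uM final). Intracellular ATP was read by ATP-Lite luminescence.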

[3] = biological target: Galactokinase (Homo sapiens) (UniProt P51570); test: qHTS Validation Assay for Inhibitors of Human Galactokinase (GALK) (AID 493189); further: 0% is about no effect
Chain of Galactokinase (Homo sapiens) (P51570 whole entry, looked up): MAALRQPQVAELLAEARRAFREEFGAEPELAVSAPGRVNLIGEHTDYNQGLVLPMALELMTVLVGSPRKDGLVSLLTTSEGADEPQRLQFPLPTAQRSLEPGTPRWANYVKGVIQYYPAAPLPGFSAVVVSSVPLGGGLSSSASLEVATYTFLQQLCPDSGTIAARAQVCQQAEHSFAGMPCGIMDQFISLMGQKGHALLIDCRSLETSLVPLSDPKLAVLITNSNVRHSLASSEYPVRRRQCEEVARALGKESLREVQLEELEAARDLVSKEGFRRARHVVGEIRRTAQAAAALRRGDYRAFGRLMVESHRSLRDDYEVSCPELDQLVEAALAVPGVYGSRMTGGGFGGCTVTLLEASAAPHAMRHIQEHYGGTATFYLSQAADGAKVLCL
In short: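 5 nM GALK / 100 uM galactose / 35 uM ATP, 20 mM HEPES pH8.0, 5 mM MgCl2, 60 mM NaCl, 1 mM DTT, 0.01% BSA (final). RT 1 h; Kinase-Glo Plus luminescence.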

[4] = Validation screen for small molecules that induce DNA re-replication in SW480 colon adenocarcinoma cells (AID 504364); further: potency means the concentration at half of the fitted maximal effect
In short: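 250 cells/well; compound pinned in; 48 hr, 37 C, 5% CO2; Hoechst added, 40 min; nuclear fluorescence imaged, 405 ex / 500-530 em; re-replication scored as increase in high-intensity nuclei.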

[5] = biological target: Peptidyl-prolyl cis-trans isomerase NIMA-interacting 1 (Homo sapiens) (UniProt Q13526); test: qHTS Validation Assay to Find Inhibitors of Pin1 (AID 504536; active means well fitted inhibition curve with a large enough effect in the polarisation, with a control signal flat, not every such curve was filed as active; the % refers to the polarisation; further: potency means the concentration at half of the fitted maximal effect)
Chain of Peptidyl-prolyl cis-trans isomerase NIMA-interacting 1 (Homo sapiens) (Q13526 whole entry, looked up): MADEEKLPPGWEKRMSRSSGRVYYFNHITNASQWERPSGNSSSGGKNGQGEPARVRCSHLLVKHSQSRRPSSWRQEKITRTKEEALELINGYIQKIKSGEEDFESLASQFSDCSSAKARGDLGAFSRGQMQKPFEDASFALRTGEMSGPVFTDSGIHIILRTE
In short: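 Fluorescence polarization competition: compounds (titration) displace HiFluor-488-labeled Pin1-1b peptide from Pin1 (0.3 uM final) in pH 7.5 HEPES buffer with DTT, 10 min at room temperature; %Activity normalized to no-enzyme wells, curves fitted.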

[6] = biological target: Phosphoglycerate kinase, glycosomal (Trypanosoma brucei brucei) (UniProt P07378); test: qHTS Validation Assay to Find Inhibitors of Phosphoglycerate Kinase (AID 504547); further: potency means the concentration at half of the fitted maximal effect
Chain of Phosphoglycerate kinase, glycosomal (Trypanosoma brucei brucei) (P07378 whole entry, looked up): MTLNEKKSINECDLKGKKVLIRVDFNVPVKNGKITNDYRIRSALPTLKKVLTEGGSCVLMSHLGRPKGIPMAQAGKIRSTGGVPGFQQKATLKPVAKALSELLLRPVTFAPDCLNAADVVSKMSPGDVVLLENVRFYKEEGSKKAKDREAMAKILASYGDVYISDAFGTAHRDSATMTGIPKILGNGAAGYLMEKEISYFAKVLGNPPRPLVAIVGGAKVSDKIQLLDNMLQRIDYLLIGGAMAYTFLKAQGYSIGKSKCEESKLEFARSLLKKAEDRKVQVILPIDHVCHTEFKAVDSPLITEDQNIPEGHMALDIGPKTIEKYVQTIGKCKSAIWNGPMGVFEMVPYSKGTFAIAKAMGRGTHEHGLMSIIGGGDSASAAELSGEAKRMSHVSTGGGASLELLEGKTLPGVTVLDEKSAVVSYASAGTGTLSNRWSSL
In short: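 Substrate/PGK mix plus compound; reaction started with GAPDH (100nM final) to form 1,3-BPG; 60 min RT; Kinase-Glo Plus 10 min; luminescence. TEA 100mM pH 7.6, MgCl2 5mM, Tween-20 0.01%.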

[7] = biological target: phosphoglycerate mutase (Leishmania major) (UniProt Q4Q090); test: qHTS Validation Assay to Find Inhibitors of Phosphoglycerate Mutase (AID 504548);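 further: end-point luminescence from Kinase-GloPlus after the PGAM reaction; series mostly up to about 58 µM; on the % scale 0 is the no-effect control and ±100 the full control effect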
Chain of phosphoglycerate mutase (Leishmania major) (Q4Q090 1-553): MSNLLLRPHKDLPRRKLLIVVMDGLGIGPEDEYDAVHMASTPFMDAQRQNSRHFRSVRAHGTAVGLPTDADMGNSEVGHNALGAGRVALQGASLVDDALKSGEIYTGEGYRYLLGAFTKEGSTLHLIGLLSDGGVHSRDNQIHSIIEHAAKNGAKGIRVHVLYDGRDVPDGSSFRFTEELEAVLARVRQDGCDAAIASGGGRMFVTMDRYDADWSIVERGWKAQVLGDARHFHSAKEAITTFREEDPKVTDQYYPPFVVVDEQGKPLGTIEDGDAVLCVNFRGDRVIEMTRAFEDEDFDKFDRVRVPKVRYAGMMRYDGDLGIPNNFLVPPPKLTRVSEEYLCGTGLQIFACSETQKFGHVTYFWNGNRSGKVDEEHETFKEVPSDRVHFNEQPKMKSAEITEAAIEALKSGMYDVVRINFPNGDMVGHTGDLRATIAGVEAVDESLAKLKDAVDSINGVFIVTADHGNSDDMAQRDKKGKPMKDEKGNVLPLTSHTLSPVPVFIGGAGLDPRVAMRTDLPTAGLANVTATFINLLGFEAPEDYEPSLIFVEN
In short: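 Inhibition of L. major PGAM was assessed by Kinase-GloPlus luminescence following a 45-minute room-temperature reaction with enzyme at 1.25nM final.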

[8] = Inducers of the Endoplasmic Reticulum Stress Response (ERSR) in human glioma: Validation (AID 504836); further: 0% is about no effect
In short: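 Stably transfected U87-MG human glioma cells carrying a GRP78-based luminescent sensor were seeded at 1000 cells/well, pin-dosed with compounds and incubated 16 h. Luciferase reagent was then added, and end-point luminescence was read after 10 min at room temperature.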

[9] = biological target: Ubiquitin carboxyl-terminal hydrolase 1 (Homo sapiens) (UniProt O94782); test: Inhibitors of USP1/UAF1: Pilot qHTS (AID 504865); further: nearly all actives have a fitted effect of over 35% in size; further: potency means the concentration at half of the fitted maximal effect
Chain of Ubiquitin carboxyl-terminal hydrolase 1 (Homo sapiens) (O94782 whole entry, looked up): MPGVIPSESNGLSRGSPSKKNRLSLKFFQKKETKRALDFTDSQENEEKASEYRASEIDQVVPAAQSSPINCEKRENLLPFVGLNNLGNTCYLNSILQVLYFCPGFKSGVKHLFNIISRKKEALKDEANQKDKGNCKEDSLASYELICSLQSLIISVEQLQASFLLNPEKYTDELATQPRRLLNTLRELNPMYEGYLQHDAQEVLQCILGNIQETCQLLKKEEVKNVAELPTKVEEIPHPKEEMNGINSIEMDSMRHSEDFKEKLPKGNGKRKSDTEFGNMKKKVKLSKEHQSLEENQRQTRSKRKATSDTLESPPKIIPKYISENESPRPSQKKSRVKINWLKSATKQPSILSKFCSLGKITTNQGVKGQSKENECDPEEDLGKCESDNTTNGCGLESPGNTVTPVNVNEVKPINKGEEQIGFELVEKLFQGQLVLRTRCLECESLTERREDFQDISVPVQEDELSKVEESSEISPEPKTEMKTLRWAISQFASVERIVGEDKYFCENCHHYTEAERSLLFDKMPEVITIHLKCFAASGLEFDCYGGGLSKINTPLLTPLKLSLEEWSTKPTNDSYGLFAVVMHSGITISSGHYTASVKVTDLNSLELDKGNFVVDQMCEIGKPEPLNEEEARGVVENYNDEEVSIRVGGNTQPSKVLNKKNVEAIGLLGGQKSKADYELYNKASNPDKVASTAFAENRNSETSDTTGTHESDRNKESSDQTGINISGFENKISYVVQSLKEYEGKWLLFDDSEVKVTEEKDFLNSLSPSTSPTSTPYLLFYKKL
In short: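 In 50mM HEPES pH 7.8 containing 0.5mM EDTA, 1mM TCEP, 0.1 mg/ml BSA and 0.01% Tween-20, 1nM USP1/UAF1 is exposed to compound for 15 min, then Ub-Rho (150nM final) is added and fluorescence is read over time.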

[10] = qHTS for Inhibitors of ATXN expression: Validation of Cytotoxic Assay (AID 588349); further: potency means the concentration at half of the fitted maximal effect
In short: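 Read-out: ATP-based luminescence (CellTiter Glo) reflecting viability of HEK293 cells after 72 hr incubation at 37 degrees C with a concentration series of each compound.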

[11] = qHTS for Inhibitors of ATXN expression: Validation (AID 588378); further: nearly all actives have a fitted effect of over 75% in size; further: potency means the concentration at half of the fitted maximal effect
In short: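 Compounds were pinned onto attached HEK293 cells carrying an ATXN2-firefly luciferase construct and incubated 24 hrs at 37 degrees C. Each well then received a fluorescent viability reagent followed by luciferase substrate for end-point luminescence.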

[12] = biological target: DNA dC->dU-editing enzyme APOBEC-3G (Homo sapiens) (UniProt Q9HC16); test: qHTS for inhibitors of Vif-A3G interactions: Validation (AID 588379); further: 0% is about no effect
Chain of DNA dC->dU-editing enzyme APOBEC-3G (Homo sapiens) (Q9HC16 whole entry, looked up): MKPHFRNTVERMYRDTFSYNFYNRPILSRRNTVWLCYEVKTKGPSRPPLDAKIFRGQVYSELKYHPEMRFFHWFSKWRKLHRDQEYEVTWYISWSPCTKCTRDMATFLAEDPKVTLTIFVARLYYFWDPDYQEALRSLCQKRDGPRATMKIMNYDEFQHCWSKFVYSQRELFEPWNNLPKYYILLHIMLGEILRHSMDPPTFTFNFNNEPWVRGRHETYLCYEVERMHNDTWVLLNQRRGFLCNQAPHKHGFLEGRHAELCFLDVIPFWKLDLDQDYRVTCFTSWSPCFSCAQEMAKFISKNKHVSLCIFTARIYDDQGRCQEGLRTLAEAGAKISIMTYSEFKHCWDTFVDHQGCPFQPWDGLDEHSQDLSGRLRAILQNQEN
In short: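 HeLa cells stably expressing Vif and A3G-eYFP, 700 cells/well, incubated overnight at 37 deg C, then exposed to compound overnight at 37 deg C. Inhibition of Vif-mediated degradation read as increased yellow fluorescence (Ex 488/Em 500-530) by laser-scanning cytometry.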

[13] = biological target: Estrogen receptor (Homo sapiens) (UniProt P03372); test: qHTS assay for small molecule antagonists of estrogen receptor alpha signaling (AID 588513; active means well fitted curve in the direction sought with a large enough effect in the signal ratio, with a control signal flat, not every such curve was filed as active; the % refers to the signal ratio; further: on the % scale 0 is the no-effect control and ±100 the full control effect)
Chain of Estrogen receptor (Homo sapiens) (P03372 whole entry, looked up): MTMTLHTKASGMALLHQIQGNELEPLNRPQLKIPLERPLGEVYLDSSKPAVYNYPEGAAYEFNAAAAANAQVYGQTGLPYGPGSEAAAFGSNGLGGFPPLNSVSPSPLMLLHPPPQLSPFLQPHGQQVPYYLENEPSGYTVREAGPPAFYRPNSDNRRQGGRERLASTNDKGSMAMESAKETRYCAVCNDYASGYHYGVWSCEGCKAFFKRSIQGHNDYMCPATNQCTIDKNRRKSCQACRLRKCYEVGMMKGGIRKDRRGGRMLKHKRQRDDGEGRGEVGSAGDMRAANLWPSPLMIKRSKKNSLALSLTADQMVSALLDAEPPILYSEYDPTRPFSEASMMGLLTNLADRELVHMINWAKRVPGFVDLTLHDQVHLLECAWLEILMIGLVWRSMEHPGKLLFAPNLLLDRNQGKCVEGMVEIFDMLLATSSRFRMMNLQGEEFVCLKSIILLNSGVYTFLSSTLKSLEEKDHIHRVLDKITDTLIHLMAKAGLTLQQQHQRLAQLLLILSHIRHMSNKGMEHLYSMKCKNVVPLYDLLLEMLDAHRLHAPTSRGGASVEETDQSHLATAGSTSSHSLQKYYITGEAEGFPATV
In short: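 Fluorescence from CCF4 substrate after 2 h at room temperature gave reporter activity; cells had been exposed to compound and 0.5nM 17-beta-estradiol for 18 h at 37 C. Hill-equation fitting yielded IC50 and maximal response.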

[14] = biological target: Estrogen receptor (Homo sapiens) (UniProt P03372); test: qHTS assay for small molecule agonists of estrogen receptor alpha signaling (AID 588514; calls by dose curve;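 further: 0% = vehicle only and 100% = reference agonist; nearly all actives have a fitted effect of over 70% in size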)
In short: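 Cells were plated at 5000/well, incubated 4 hrs at 37 C, dosed with compound titration series, incubated 18 hrs at 37 C, loaded with CCF4 dye for 2 hrs at RT, then fluorescence was read.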

[15] = biological target: Bile acid receptor (Homo sapiens) (UniProt Q96RI1); test: qHTS assay for small molecule antagonists of farnesoid X receptor signaling (AID 588526; calls by dose curve; further: on the % scale 0 is the no-effect control and ±100 the full control effect)
Chain of Bile acid receptor (Homo sapiens) (Q96RI1 whole entry, looked up): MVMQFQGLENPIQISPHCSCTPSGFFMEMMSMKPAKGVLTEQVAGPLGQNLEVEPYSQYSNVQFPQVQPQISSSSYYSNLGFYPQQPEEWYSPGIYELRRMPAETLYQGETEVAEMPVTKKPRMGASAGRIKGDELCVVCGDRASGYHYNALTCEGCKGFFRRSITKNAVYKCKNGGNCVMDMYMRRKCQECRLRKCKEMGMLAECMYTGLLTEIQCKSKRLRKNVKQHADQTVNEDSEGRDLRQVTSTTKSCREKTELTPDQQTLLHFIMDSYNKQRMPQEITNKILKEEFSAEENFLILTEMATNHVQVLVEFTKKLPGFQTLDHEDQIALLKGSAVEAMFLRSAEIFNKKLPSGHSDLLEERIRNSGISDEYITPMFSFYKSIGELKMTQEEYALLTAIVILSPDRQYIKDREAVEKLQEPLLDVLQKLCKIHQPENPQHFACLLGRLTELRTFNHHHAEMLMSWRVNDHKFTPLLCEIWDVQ
In short: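 Concentration-response titrations were fitted to the Hill equation for half-maximal inhibition and maximal response, with data normalised to 50 uM chenodeoxycholic acid and DMSO control wells. Cells: FXR-UAS-bla HEK293T, dialyzed FBS.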

[16] = biological target: Bile acid receptor (Homo sapiens) (UniProt Q96RI1); test: qHTS assay for small molecule agonists of farnesoid X receptor signaling (AID 588527; calls by dose curve;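 further: series mostly up to about 77 µM; 0% = vehicle basal and 100% = reference agonist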); conditions: HEK293T FXR-UAS-bla, beta-lactamase ratio, 16 h; stronger effect = higher value
In short: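 Quantitative HTS used FXR-UAS-bla HEK293T cells with 16 h compound incubation at 37 C. EC50 values came from concentration-response curves normalized to chenodeoxycholic acid.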

[17] = biological target: Glucocorticoid receptor (Homo sapiens) (UniProt P04150); test: qHTS assay for small molecule agonists of glucocorticoid receptor signaling (AID 588532; active means well fitted curve in the direction sought with a large enough effect in the signal ratio, with a control signal flat; the % refers to the signal ratio;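 further: 100% = dexamethasone at 0.1 µM and 0% = DMSO only wells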); conditions: HeLa MMTV-bla, beta-lactamase ratio, agonist, 18 h; stronger effect = higher value; percent of dexamethasone control, DMSO zero
Chain of Glucocorticoid receptor (Homo sapiens) (P04150 whole entry, looked up): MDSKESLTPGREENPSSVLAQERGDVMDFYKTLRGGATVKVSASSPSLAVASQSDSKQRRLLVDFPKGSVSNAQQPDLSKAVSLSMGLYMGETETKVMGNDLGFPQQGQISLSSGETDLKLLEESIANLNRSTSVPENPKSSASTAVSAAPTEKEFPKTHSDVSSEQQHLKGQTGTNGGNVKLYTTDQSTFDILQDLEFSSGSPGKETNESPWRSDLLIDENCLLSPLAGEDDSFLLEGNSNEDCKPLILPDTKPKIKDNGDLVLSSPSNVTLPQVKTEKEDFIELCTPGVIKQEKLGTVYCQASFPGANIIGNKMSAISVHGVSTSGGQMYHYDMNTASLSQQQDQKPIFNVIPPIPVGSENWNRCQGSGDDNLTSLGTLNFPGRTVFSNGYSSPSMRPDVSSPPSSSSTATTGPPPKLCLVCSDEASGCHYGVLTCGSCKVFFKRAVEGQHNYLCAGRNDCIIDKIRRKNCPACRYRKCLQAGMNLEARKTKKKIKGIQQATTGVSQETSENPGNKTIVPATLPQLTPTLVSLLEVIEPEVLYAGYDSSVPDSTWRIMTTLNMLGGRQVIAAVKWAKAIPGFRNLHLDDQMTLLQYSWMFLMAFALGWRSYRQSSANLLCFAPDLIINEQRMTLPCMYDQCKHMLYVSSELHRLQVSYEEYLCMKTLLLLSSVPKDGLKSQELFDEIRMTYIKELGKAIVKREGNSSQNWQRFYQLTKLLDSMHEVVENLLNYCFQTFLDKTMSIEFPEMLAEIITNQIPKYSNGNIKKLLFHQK
In short: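 Stimulation of a glucocorticoid response element-driven beta-lactamase gene was measured in HeLa cells. Responses were scaled between DMSO basal and 0.1 uM dexamethasone, then fitted for half-maximal stimulation.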

[18] = biological target: Glucocorticoid receptor (Homo sapiens) (UniProt P04150); test: qHTS assay for small molecule antagonists of glucocorticoid receptor signaling (AID 588533; active means well fitted inhibition curve with a large enough effect in the signal ratio, with a control signal flat, not every such curve was filed as active; the % refers to the signal ratio;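 further: cells stimulated with 2 nM dexamethasone as agonist; on the % scale 0 is the no-effect control and ±100 the full control effect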)
In short: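 Antagonist-mode qHTS: compound titrations added to GRE-bla HeLa cells, then dexamethasone 2 nM final; 18 h, 37 C. CCF4 FRET fluorescence normalized to dexamethasone and DMSO; IC50 from Hill fit.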

CC(CCc1ccccc1)NC(C)C(O)c1ccc(O)cc1 (stereo unspecified)
inactive: Potency [1] | outcome [2] | outcome [3] | Potency [4] | Potency [5] | Potency [6] | outcome [7] | outcome [8] | Potency [9]
-10.8%: viability change [1]

CCCN1CCC[C@@H]2Cc3nc(N)ncc3C[C@H]21
1.56%: viability change [1]
inactive: Potency [1] | outcome [2] | outcome [3] | Potency [4] | Potency [5] | Potency [6] | outcome [7] | outcome [8] | Potency [9] | Potency [10] | Potency [11]

CCCN1CCC[C@@H]2Cc3[nH]ncc3C[C@H]21
inactive: Potency [1] | outcome [2] | Potency [5] | Potency [6] | outcome [7] | outcome [8] | Potency [9] | Potency [10] | Potency [11] | outcome [12]
1.53% and 0.366%: viability change [1]

O=C1NCN(c2ccccc2)C12CCN(CC1COc3ccccc3O1)CC2 (stereo unspecified)
inactive: Potency [1] | outcome [2] | outcome [3] | Potency [4] | Potency [5] | Potency [6] | outcome [7] | outcome [8] | Potency [9] | Potency [10] | Potency [11]
1.49%: viability change [1]

NCC1(CC(=O)O)CCCCC1
10.1%: viability change [1]
inactive: Potency [1] | outcome [2] | outcome [3] | Potency [4] | Potency [5] | Potency [6] | outcome [7] | outcome [8] | Potency [9] | Potency [10] | Potency [11] | outcome [12]

Cc1cccc(C)c1NC(=O)CN1CCCC1=O
inactive: Potency [1] | outcome [2] | Potency [6] | outcome [7] | outcome [8] | Potency [9] | Potency [10] | Potency [11]
-4.1%: viability change [1]

c1ccc2c(c1)OCC(C1=NCCN1)O2 (stereo unspecified)
active: Potency [10] 22.4 µM
inactive: outcome [2] | outcome [3] | Potency [4] | Potency [5] | Potency [6] | outcome [7] | outcome [8] | Potency [9]

NCC(O)c1ccc(O)cc1 (stereo unspecified)
inactive: Potency [1] | outcome [2] | outcome [3] | Potency [4] | Potency [5] | Potency [6] | outcome [7] | outcome [8] | Potency [9] | Potency [10] | Potency [11]
0.943%: viability change [1]

N#CC(C#N)=Cc1ccc(O)c(O)c1
-7.57%: viability change [1]
inactive: Potency [1] | outcome [2] | outcome [3] | Potency [4] | Potency [5] | Potency [6] | outcome [7] | outcome [8] | Potency [9] | Potency [10] | Potency [11] | outcome [12]

CNCC(O)c1ccc(O)cc1 (stereo unspecified)
-6.1%: viability change [1]
inactive: Potency [1] | outcome [2] | outcome [3] | Potency [4] | Potency [5] | Potency [6] | outcome [7] | outcome [8] | Potency [9] | Potency [10] | Potency [11] | outcome [13] | Potency [14] | Potency [15] | activation [16] -1.79% | activation [17] 9.17% | Potency [18]

Cc1ccc(S(=O)(=O)N[C@@H](CCCCN)C(=O)CCl)cc1
inactive: Potency [1] | outcome [3] | Potency [4] | Potency [5] | Potency [6] | outcome [7] | outcome [8] | Potency [11]
active: Potency [9] 50.1 µM and 39.8 µM
-2.81%: viability change [1]

CCC1(C2=NCCN2)Cc2ccccc2O1 (stereo unspecified)
1.87%: viability change [1]
inactive: Potency [1] | outcome [2] | outcome [3] | Potency [4] | Potency [5] | Potency [6] | outcome [7] | outcome [8] | Potency [9] | Potency [10] | Potency [11]

COc1ccc(C(CN(C)C)C2(O)CCCCC2)cc1 (stereo unspecified)
inactive: Potency [1] | outcome [2] | Potency [5] | Potency [6] | outcome [7] | outcome [8] | Potency [9] | Potency [10] | Potency [11]
3.45%: viability change [1]

Cc1cccc(C)c1NC1=NCCCS1
inactive: Potency [1] | outcome [2] | outcome [3] | Potency [4] | Potency [5] | Potency [6] | outcome [7] | outcome [8] | Potency [9] | Potency [10] | Potency [11]
-1.16%: viability change [1]

COC[C@H]1OC(=O)c2coc3c2[C@@]1(C)C1=C(C3=O)C2CCC(=O)[C@@]2(C)C[C@H]1OC(C)=O (stereo partly specified)
inactive: outcome [3] | Potency [4] | Potency [6] | outcome [7] | Potency [9]

CCn1cc(C(=O)O)c(=O)c2ccc(C)nc21
inactive: outcome [3] | Potency [4] | outcome [8] | Potency [14] | activation [16] -0.319% and 0.585%

NN=C(N)N
4.74% and 3.63%: viability change [1]
inactive: Potency [1] | outcome [2] | outcome [3] | Potency [4] | Potency [5] | Potency [6] | outcome [7] | outcome [8] | Potency [9] | Potency [10] | Potency [11] | outcome [12]

Clc1cccc(N2CCNCC2)c1
inactive: outcome [3] | Potency [4] | outcome [12]

COc1cc2c(c(OC)c1OC)-c1ccc(OC)c(=O)cc1[C@@H](NC(C)=O)CC2
active: Potency [4] 0.058 µM
inactive: outcome [13] | activation [16] -2.29% | activation [17] -3.94% and -2.86% | Potency [18]

Cc1cc2c(C(C)C)c(O)c(O)c(C=O)c2c(O)c1-c1c(C)cc2c(C(C)C)c(O)c(O)c(C=O)c2c1O
active: Potency [5] 9.53 µM | Potency [10] 10 µM | Potency [11] 7.08 µM

O=c1c(O)c(-c2ccc(O)c(O)c2)oc2cc(O)cc(O)c12
active: Potency [6] 7.57 µM

Nc1nc2c(ncn2COC(CO)CO)c(=O)[nH]1
inactive: outcome [8]

COc1cc2nc(N3CCN(C(=O)c4ccco4)CC3)nc(N)c2cc1OC
inactive: outcome [8]

COc1cc2nc(N3CCN(C(=O)C4CCCO4)CC3)nc(N)c2cc1OC (stereo unspecified)
inactive: outcome [8]

CC#C[C@]1(O)CC[C@H]2[C@@H]3CCC4=CC(=O)CCC4=C3[C@@H](c3ccc(N(C)C)cc3)C[C@@]21C
inactive: outcome [8]

CCN(CC)CCCC(C)Nc1ccnc2cc(Cl)ccc12 (stereo unspecified)
inactive: outcome [8]

NC(=O)c1cn(Cc2c(F)cccc2F)nn1
inactive: outcome [8]

CC(C)[N+](C)(CCOC(=O)C1c2ccccc2Oc2ccccc21)C(C)C
inactive: outcome [8]

NC(=O)NO
inactive: outcome [8]
